# ChEMBL document CHEMBL3433997, “St. Jude Leishmania screening dataset” (2016)
# Target: Solute carrier family 2, facilitated glucose transporter member 1 (Homo sapiens) (UniProt P11166)
# Assay: ST_JUDE_LEISH: Cytotoxicity at 2uM final concentration against transgenic Leishmania Mexicana promastigotes LmGLUT1 that are glucose transport deficient and complemented with the human glucose transporter GLUT1. Activity is measured by DNA content using SYBR green in vitro
# Assay type: functional
# Solute carrier family 2, facilitated glucose transporter member 1 (Homo sapiens), sequence (P11166 whole entry): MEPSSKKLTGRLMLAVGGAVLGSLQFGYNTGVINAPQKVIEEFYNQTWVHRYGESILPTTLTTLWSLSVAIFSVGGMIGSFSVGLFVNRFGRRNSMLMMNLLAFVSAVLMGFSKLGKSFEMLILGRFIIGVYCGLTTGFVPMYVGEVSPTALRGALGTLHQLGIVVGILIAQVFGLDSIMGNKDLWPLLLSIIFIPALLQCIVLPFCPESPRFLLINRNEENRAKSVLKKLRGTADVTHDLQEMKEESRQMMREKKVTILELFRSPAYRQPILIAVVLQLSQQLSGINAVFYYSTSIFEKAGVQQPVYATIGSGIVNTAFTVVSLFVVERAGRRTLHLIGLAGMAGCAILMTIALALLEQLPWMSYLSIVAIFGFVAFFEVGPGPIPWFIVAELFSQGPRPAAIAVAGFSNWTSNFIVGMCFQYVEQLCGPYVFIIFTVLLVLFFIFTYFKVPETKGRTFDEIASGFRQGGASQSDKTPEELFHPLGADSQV
row,Structure (SMILES),inhibition
1,Cc1[nH]c(C)c(-c2ccc(OCc3ccccc3C(F)(F)F)nc2)c(=O)c1Br,4.88%
2,CCc1c[nH]c2c(N3CCCC3=O)cc(C(=O)N[C@@H](Cc3ccccc3)[C@H](O)CNC3CCCCC3)cc12,7.8%
3,O=C(Nc1cccc(-c2nn3ccccc3c2-c2ccnc(Nc3cccc(F)c3)n2)c1)c1c(F)ccc(F)c1F,6.01%
4,O=C(Nc1cccc(-c2ccc(-c3nc4cc(C(F)(F)F)ccc4[nH]3)cc2)c1)c1ccoc1,-0.21%
5,O=C(Cc1ccccc1)NC(c1ccccc1)c1ccc2cccnc2c1O (centres undefined),2.31%
6,O=C(CSc1nc(-c2ccccc2Cl)ns1)Nc1ccc2c(c1)OCO2,-0.52%
7,O=C(Nc1ccc(Cl)cc1)c1cccc(S(=O)(=O)NC2CCN(CC3CCCCC3)C2)c1 (centres undefined),9.12%
8,CC(C)(C)c1ccc(CNC(=O)COc2ccc(-c3nnc(-c4cccc([N+](=O)[O-])c4)o3)cc2[N+](=O)[O-])cc1,-0.15%
9,Cc1nn(-c2ccccc2)nc1C(=O)N(Cc1ccc(-c2ccc(CNCCc3ccc(S(C)(=O)=O)cc3)cn2)cc1)C1CC1,3.23%
10,COc1ccc2cc(CNCCCCCCNCc3ccc4cc(OC)ccc4c3)ccc2c1,107%
11,COc1cc2cc(C(=O)Nc3ccccc3)c(N)nc2cc1OC,0.36%
12,CC(C)c1ccc(NC(=O)NCC2CCCN(CCCCCNC(=O)/C=C/c3ccc(Cl)c(Cl)c3)C2)cc1 (centres undefined),2.73%
13,N#Cc1ccc(/C=C/C(=O)NCCCCCN2CCN(C(=O)Nc3ccc(Cl)c(C(F)(F)F)c3)CC2)cc1,5.8%
14,Cc1[nH]c(C)c(-c2ccc(CCc3ccc(F)cc3F)cc2)c(=O)c1Cl,0.89%
